# Laboratory results: PubChem BioAssay AID1159580 (chemical genetic matrix, 2015)
# Several values for one entry are separate records, joined by “and”; a condition that tells them apart may be missing. Equal entries are not always repeated. Screen size: about 5,500 compounds; about 2,000 (36%) were called active. Another 18% or so got no clear call; they are omitted. This is one part of the list. Unmarked numbers belong to inactive results. Cut-off read from the data, not from the text of the source: active = normalized growth mostly below about 0.91 (no sharp cut-off); inconclusive = no clear call, values can overlap the other calls; inactive = mostly above about 0.92.
# Test: chemical genetic growth profiling, strain panel (AID 1159580);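 note: tested at 20 µM; growth read once vehicle control cultures reached saturation at 30 °C; 1 = growth at the plate median or of vehicle wells; lower values mean less growth of the strain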
# Conditions: S. cerevisiae deletion strains, growth OD
structure (smiles),measurement,setting,value
Cc1c(Cl)cccc1Nc1ccccc1C(=O)O,normalized growth,"locus YAL021C, strain ccr4, hits give low values",0.863 (active)
same,normalized growth,"locus YAL026C, strain drs2, hits give low values",0.805 (active)
same,normalized growth,"locus YAL030W, strain snc1, hits give low values",0.842 (active)
same,normalized growth,"locus YBL061C, strain skt5, hits give low values",0.81 (active)
same,normalized growth,"locus YBR009C, strain hhf1, hits give low values",0.82 (active)
same,normalized growth,"locus YBR021W, strain FUR4, hits give low values",0.74 (active)
same,normalized growth,"locus YBR023C, strain chs3, hits give low values",0.801 (active)
same,normalized growth,"locus YBR171W, strain sec66, hits give low values",0.729 (active)
same,normalized growth,"locus YBR229C, strain ROT2, hits give low values",0.848 (active)
same,normalized growth,"locus YBR231C, strain swc5, hits give low values",0.825 (active)
same,normalized growth,"locus YBR279W, strain paf1, hits give low values",0.839 (active)
same,normalized growth,"locus YCL011C, strain gbp2, hits give low values",0.83 (active)
same,normalized growth,"locus YCL016C, strain dcc1, hits give low values",0.827 (active)
same,normalized growth,"locus YCL029C, strain bik1, hits give low values",0.812 (active)
same,normalized growth,"locus YCL061C, strain MRC1, hits give low values",0.842 (active)
same,normalized growth,"locus YCL069W, strain vba3, hits give low values",0.815 (active)
same,normalized growth,"locus YCR088W, strain abp1, hits give low values",0.812 (active)
same,normalized growth,"locus YDL005C, strain med2, hits give low values",0.865 (active)
same,normalized growth,"locus YDL035C, strain GPR1, hits give low values",0.848 (active)
same,normalized growth,"locus YDL040C, strain nat1, hits give low values",0.83 (active)
same,normalized growth,"locus YDL074C, strain BRE1, hits give low values",0.75 (active)
same,normalized growth,"locus YDL101C, strain DUN1, hits give low values",0.929
same,normalized growth,"locus YDL134C, strain PPH21, hits give low values",0.817 (active)
same,normalized growth,"locus YDL185W, strain tfp1, hits give low values",0.956
same,normalized growth,"locus YDL192W, strain arf1, hits give low values",0.796 (active)
same,normalized growth,"locus YDR001C, strain nth1, hits give low values",0.804 (active)
same,normalized growth,"locus YDR069C, strain doa4, hits give low values",0.897 (active)
same,normalized growth,"locus YDR101C, strain arx1, hits give low values",0.835 (active)
same,normalized growth,"locus YDR137W, strain rgp1, hits give low values",0.464 (active)
same,normalized growth,"locus YDR150W, strain NUM1, hits give low values",0.836 (active)
same,normalized growth,"locus YDR159W, strain sac3, hits give low values",0.615 (active)
same,normalized growth,"locus YDR162C, strain NBP2, hits give low values",0.709 (active)
same,normalized growth,"locus YDR195W, strain ref2",1.15 [resistant] (active)
same,normalized growth,"locus YDR297W, strain sur2, hits give low values",0.835 (active)
same,normalized growth,"locus YDR318W, strain mcm21, hits give low values",0.793 (active)
same,normalized growth,"locus YDR334W, strain swr1, hits give low values",0.812 (active)
same,normalized growth,"locus YDR335W, strain msn5, hits give low values",0.836 (active)
same,normalized growth,"locus YDR388W, hits give low values",0.79 (active)
same,normalized growth,"locus YDR392W, strain spt3, hits give low values",0.225 (active)
same,normalized growth,"locus YDR502C, strain sam2, hits give low values",0.802 (active)
same,normalized growth,"locus YEL003W, strain gim4, hits give low values",0.839 (active)
same,normalized growth,"locus YEL037C, strain rad23, hits give low values",0.836 (active)
same,normalized growth,"locus YEL061C, strain CIN8 (second series), hits give low values",0.819 (active)
same,normalized growth,"locus YEL061C, strain CIN8, hits give low values",0.855 (active)
same,normalized growth,"locus YER015W, strain faa2, hits give low values",0.848 (active)
same,normalized growth,"locus YER016W, strain bim1, hits give low values",0.856 (active)
same,normalized growth,"locus YER110C, hits give low values",0.769 (active)
same,normalized growth,"locus YER111C, strain swi4, hits give low values",0.831 (active)
same,normalized growth,"locus YER155C, strain BEM2 (second series), hits give low values",0.595 (active)
same,normalized growth,"locus YER155C, strain BEM2, hits give low values",0.684 (active)
same,normalized growth,"locus YER167W, strain BCK2, hits give low values",0.812 (active)
same,normalized growth,"locus YFR010W, strain ubp6, hits give low values",0.876 (active)
same,normalized growth,"locus YGL078C, strain dbp3, hits give low values",0.958
same,normalized growth,"locus YGL086W, strain mad1, hits give low values",0.815 (active)
same,normalized growth,"locus YGL167C, strain pmr1, hits give low values",0.757 (active)
same,normalized growth,"locus YGL173C, strain kem1, hits give low values",0.819 (active)
same,normalized growth,"locus YGL227W, strain vid30, hits give low values",0.808 (active)
same,normalized growth,"locus YGL240W, strain doc1, hits give low values",0.791 (active)
same,normalized growth,"locus YGL248W, strain PDE1, hits give low values",0.841 (active)
same,normalized growth,"locus YGL253W, strain hxk2, hits give low values",0.706 (active)
same,normalized growth,"locus YGR078C, strain PAC10, hits give low values",0.814 (active)
same,normalized growth,"locus YGR135W, strain pre9, hits give low values",0.792 (active)
same,normalized growth,"locus YGR252W, strain gcn5, hits give low values",0.609 (active)
same,normalized growth,"locus YHR013C, strain ard1, hits give low values",0.854
same,normalized growth,"locus YHR027C, strain rpn1, hits give low values",0.843 (active)
same,normalized growth,"locus YHR030C, strain SLT2, hits give low values",0.827 (active) and 0.555 (active)
same,normalized growth,"locus YHR079C, strain IRE1 (second series), hits give low values",0.793 (active)
same,normalized growth,"locus YHR079C, strain IRE1, hits give low values",0.633 (active)
same,normalized growth,"locus YHR094C, strain hxt1, hits give low values",0.796 (active)
same,normalized growth,"locus YHR129C, strain ARP1, hits give low values",0.837 (active)
same,normalized growth,"locus YHR142W, strain chs7, hits give low values",0.586 (active)
same,normalized growth,"locus YHR200W, strain rpn10, hits give low values",0.789 (active)
same,normalized growth,"locus YIL066C, strain RNR3, hits give low values",0.839 (active)
same,normalized growth,"locus YIL073C, strain SPO22, hits give low values",0.776
same,normalized growth,"locus YIL125W, strain kgd1, hits give low values",0.966
same,normalized growth,"locus YIR030C, strain dcg1, hits give low values",0.792 (active)
same,normalized growth,"locus YJL092W, strain hpr5, hits give low values",0.814 (active)
same,normalized growth,"locus YJL095W, strain BCK1 (second series), hits give low values",0.828 (active)
same,normalized growth,"locus YJL095W, strain BCK1, hits give low values",0.594 (active) and 0.648 (active)
same,normalized growth,"locus YJL115W, strain asf1, hits give low values",0.854 (active)
same,normalized growth,"locus YJL129C, strain trk1, hits give low values",0.442 (active)
same,normalized growth,"locus YJL134W, strain LCB3, hits give low values",0.842 (active)
same,normalized growth,"locus YJL154C, strain vps35, hits give low values",0.845 (active)
same,normalized growth,"locus YJL164C, strain tpk1, hits give low values",0.803 (active)
same,normalized growth,"locus YJL166W, strain qcr8, hits give low values",0.756 (active)
same,normalized growth,"locus YJL168C, strain set2, hits give low values",0.797 (active)
same,normalized growth,"locus YJL187C, strain SWE1 (second series), hits give low values",0.851 (active)
same,normalized growth,"locus YJL187C, strain SWE1, hits give low values",0.832 (active)
same,normalized growth,"locus YJR043C, strain POL32, hits give low values",0.867
same,normalized growth,"locus YJR066W, strain TOR1, hits give low values",0.731 (active)
